TEAD-YAP block: TEAD-YAP interaction inhibition. HEK-TIYL cells, TEAD-Gal4/YAP UAS-luciferase luminescence. inhibition, % at 9.12 µM. actives 1.4% (n = 640,000); in the data active = inhibition above about 32%;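 also: 0% = median of test compound wells and 100% = reference inhibitor wells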
FBW7 act: activators of human E3 ligase FBW7; normalized activity (activation), % at 26.1 µM; AlphaScreen FBW7–phospho-cyclin E peptide binding, activator screen; actives 0.13% (n = 650,000); AID 1259310; in the data active = normalized activity above about 1.9%;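 also: purified mutant Fbw7 with reduced substrate affinity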
Target sequence (Q969H0 whole entry, looked up): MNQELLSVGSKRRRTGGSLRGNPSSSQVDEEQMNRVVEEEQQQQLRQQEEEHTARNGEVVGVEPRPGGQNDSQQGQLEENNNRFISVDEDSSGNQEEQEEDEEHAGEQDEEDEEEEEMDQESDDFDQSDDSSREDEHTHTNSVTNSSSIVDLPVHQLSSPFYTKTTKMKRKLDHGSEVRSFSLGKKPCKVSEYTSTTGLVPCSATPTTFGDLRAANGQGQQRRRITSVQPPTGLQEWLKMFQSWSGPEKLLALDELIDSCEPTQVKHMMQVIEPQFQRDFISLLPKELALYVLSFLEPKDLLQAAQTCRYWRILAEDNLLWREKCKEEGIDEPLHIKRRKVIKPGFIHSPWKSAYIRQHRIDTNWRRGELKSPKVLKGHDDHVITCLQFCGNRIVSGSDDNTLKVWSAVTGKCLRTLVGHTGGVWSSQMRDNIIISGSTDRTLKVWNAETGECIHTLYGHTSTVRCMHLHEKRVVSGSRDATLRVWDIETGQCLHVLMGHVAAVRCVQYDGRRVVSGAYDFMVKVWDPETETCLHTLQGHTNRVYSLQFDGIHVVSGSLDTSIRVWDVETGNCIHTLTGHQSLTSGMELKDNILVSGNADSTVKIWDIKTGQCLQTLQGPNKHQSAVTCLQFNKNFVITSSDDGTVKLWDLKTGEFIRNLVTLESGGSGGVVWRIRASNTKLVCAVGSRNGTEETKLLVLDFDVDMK
MITF inh: blocks human microphthalmia-associated transcription factor | O75030 | AlphaScreen MITF homodimerization, bead proximity signal | inhibition, % at 2.6 µM | AID 1259374 | actives 0.91% (n = 650,000); in the data active = inhibition above about 50%;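 also: 0% = vehicle wells with protein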
GPR151 activ: human GPR151 activation; activation, % at 11.2 µM; PathHunter beta-arrestin GPR151 cells, luminescence; actives 1% (n = 650,000); in the data active = activation above about 4.9%;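 also: 0% = median of compound wells and 100% = cells with positive control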
MITF confirm: human MITF inhibition, confirmation; shares compounds with MITF inh; AlphaScreen MITF homodimerization, biotin/His-MITF beads; inhibition, % at 2.6 µM; actives 16% (n = 4,700);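 active = inhibition above a cutoff derived from the DMSO control wells, cut at about 28% in these data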;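 also: 0% = MITF dimer wells with DMSO only; inhibitors lower the bead chemiluminescence by keeping MITF from dimerizing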
AS interf ctr: counter-screen: compounds optically interfering with AlphaScreen. shares compounds with MITF inh. LysRS AlphaScreen counterscreen, signal interference, triplicate. inhibition, % at 2.6 µM. actives 7.6% (n = 4,700);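 active = inhibition above a cutoff derived from the DMSO control wells, cut at about 30% in these data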
Starred values were filed as active, the others as inactive; · = no result shown. Sampled rows, rich in hits. Any-hit rate of the full collection: about 3.4%.

SMILES	TEAD-YAP block	FBW7 act	MITF inh	GPR151 activ	MITF confirm	AS interf ctr
COc1ccc(CN2CCN(C3CC4CCC3C4)CC2)cc1 (stereo not given)	-4.5	1.1	76.6*	-0.4	1.0	0.6
Cc1nc(NCc2c(C)nn(C)c2Cl)sc1-c1ccn(C2CCOC2)n1 (stereo not given)	3.2	-0.1	53.9*	1.8	3.6	-2.9
N#CCCN1CCN(S(=O)(=O)c2ccccc2Br)CC1	4.0	-0.2	77.5*	0.7	-6.6	6.0
CCOC(=O)c1sc(NC(=O)c2cc3ccccc3c(=O)o2)c(C(=O)OCC)c1C	-14.3	0.0	1.5	0.3	·	·
CCCN(CCO)Cc1ccccc1C(F)(F)F	6.0	0.1	51.1*	-0.4	11.1	12.2
Brc1ccc(-c2nnc3sc(CN4CCCCC4)cn23)cc1	-19.6	0.5	67.2*	1.4	-1.9	-3.0
COc1ccc(CNCCSCc2ccco2)cc1	0.5	0.0	23.3	0.3	·	·
O=C(OCc1cn2cc(Cl)ccc2n1)c1ccc(Cl)nc1	7.1	0.0	1.7	0.0	·	·
O=C(C1CCN(c2ccc(N3CCOCC3)nn2)CC1)N1CCc2ccccc2C1	4.1	0.3	11.2	1.3	·	·
COc1ccccc1C(=O)N1CCN(Cc2ccc3c(c2)OCO3)CC1	2.4	0.0	-5.2	1.6	·	·
CCSc1nc2sccn2c(=O)c1C(=O)Nc1cc(-c2ccccc2)nn1C	-1.4	-0.5	5.8	1.1	·	·
CC(C)(C)c1cc(CNC(=O)Cn2cc(NC(=O)c3ccc4c(c3)OCO4)cn2)[nH]n1	0.6	0.2	3.3	1.4	·	·
CC(C)(c1ccccc1)c1ccc(OCCCN2CCNCC2)cc1	5.5	-0.4	58.1*	0.2	-4.9	2.6

Screening data deposited in PubChem BioAssay by The Scripps Research Institute Molecular Screening Center.
